Broadly, the AC50 is the midpoint of the concentration-response curve, whichever way the signal moves.

Experimental findings from PubChem BioAssay (EPA / NIEHS) are described below.

Details in all cases: primary human HUVEC with PBMC; actives raise or lower the signal
Read-out in test [1]: Interleukin-1 alpha (IL1a), IL1A (gene 3552)
As to the kind of experiment: BSK_LPS_IL1a: BioMAP Diversity Plus: LPS Assay for Interleukin-1 alpha (IL1a) Biomarker Activity (AID 2283080). A digest of the protocol: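 Human umbilical vein endothelial cells co-cultured with peripheral blood mononuclear cells were LPS-stimulated and exposed to test chemicals for 24 h. IL-1 alpha was quantified by ELISA, with bidirectional curve fitting against DMSO as the negative control and baseline.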

Read-out in test [2]: Monocyte Chemoattractant Protein-1 (MCP1), CCL2 (gene 6347)
Put plainly: BSK_LPS_MCP1: BioMAP Diversity Plus: LPS Assay for Monocyte Chemoattractant Protein-1 (MCP1) Biomarker Activity (AID 2283081).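 As to AC50: secreted MCP-1 protein quantified by ELISA in culture supernatant.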 A digest of the protocol: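 HUVEC plus PBMC co-culture (human primary cells, LPS system) exposed to test chemical for 24 h; MCP-1 measured by ELISA. Bidirectional curve fitting against DMSO baseline; parallel SRB total-protein staining flags overt cytotoxicity.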

Test [3] is described as follows: BSK_LPS_PGE2: BioMAP Diversity Plus: LPS Assay for Prostaglandin E2 (PGE2) Biomarker Activity (AID 2283082). Summed up: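 Compounds were added to the LPS co-culture of endothelium and PBMC, and PGE2 was measured by ELISA after 24 h. Responses in either direction were fitted with DMSO as baseline.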
Read-out in test [4]: Macrophage colony-stimulating factor (MCSF), CSF1 (gene 1435)
Put plainly: BSK_LPS_MCSF: BioMAP Diversity Plus: LPS Assay for Macrophage colony-stimulating factor (MCSF) Biomarker Activity (AID 2283083). Summed up:
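Human umbilical vein endothelial cells co-cultured with peripheral blood mononuclear cells were exposed to compound for 24 h. M-CSF levels were measured by ELISA, and bidirectional curve fitting used DMSO as the negative control and baseline.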

Read-out in test [5]: Tissue Factor, F3 (gene 2152)
Put plainly: BSK_LPS_TissueFactor: BioMAP Diversity Plus: LPS Assay for Tissue Factor Biomarker Activity (AID 2283084). A digest of the protocol: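 Human umbilical vein endothelial cells co-cultured with peripheral blood mononuclear cells were dosed and stimulated with LPS. Cell-surface CD142 was quantified by ELISA at 24 h. Activity was fitted bidirectionally against DMSO baseline.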

Read-out in test [6]: Tumor necrosis factor (Homo sapiens) (UniProt P01375)
As to the kind of experiment: BSK_LPS_TNFa: BioMAP Diversity Plus: LPS Assay for Tumour Necrosis Factor alpha (TNFa) Biomarker Activity (AID 2283085).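 As to AC50: TNFa protein level quantified by ELISA in the co-culture.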 Summed up:
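Cells (umbilical vein endothelium plus peripheral blood mononuclear cells) were dosed with chemical, incubated 24 h, then TNFa was quantified by ELISA; values derive from bidirectional fitting with DMSO as baseline.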

Read-out in test [7]: Vascular cell adhesion molecule 1 (VCAM1), VCAM1 (gene 7412)
Put plainly: BSK_LPS_VCAM1: BioMAP Diversity Plus: LPS Assay for Vascular cell adhesion molecule 1 (VCAM1) Biomarker Activity (AID 2283086). A digest of the protocol: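 Cells are dosed in an LPS-stimulated endothelial/mononuclear co-culture and, after 24 h, VCAM-1 is quantified by ELISA. Activity in either direction is fitted relative to the DMSO negative control.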

Read-out in the next test: CD38, CD38 (gene 952)
As to the kind of experiment: BSK_SAg_CD38: BioMAP Diversity Plus: SAg Assay for CD38 Biomarker Activity (AID 2283087). A digest of the protocol:
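CD38 quantified by ELISA (fluorescence) in a superantigen-activated endothelial cell–PBMC co-culture at 24 h post-dose. Activity fitted in both directions relative to DMSO; parallel SRB and Alamar Blue cytotoxicity read-outs.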

Read-out in a further test: CD40, CD40 (gene 958)
Put plainly: BSK_SAg_CD40: BioMAP Diversity Plus: SAg Assay for CD40 Biomarker Activity (AID 2283088). A digest of the protocol: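 Human umbilical vein endothelial cells co-cultured with PBMC; CD40 levels measured by ELISA with fluorescence read-out 24 h after chemical dosing. Gain or loss of signal fitted bidirectionally against DMSO baseline.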

Read-out in the next test: CD69, CD69 (gene 969)
Put plainly: BSK_SAg_CD69: BioMAP Diversity Plus: SAg Assay for CD69 Biomarker Activity (AID 2283089).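 As to AC50: cell surface CD69 protein quantified by ELISA with fluorescence detection.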 A digest of the protocol: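 Values derive from bidirectional fitting relative to DMSO vehicle. Cells: umbilical vein endothelium plus peripheral blood mononuclear cells, treated 24 h before fluorescent ELISA for CD69.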

Several values for one entry are separate records, joined by “and”; a condition that tells them apart may be missing. Equal entries are not always repeated. Some structures have more than one record in an assay (separate samples or runs), and their calls can disagree. Activity calls are given as the source filed them. The calls were made as follows: active = hit-call score of the fitted dose curve at least 0.9, where 1 is the maximum; inactive = score below 0.9.

Tumor necrosis factor (Homo sapiens), sequence (P01375 whole entry, looked up): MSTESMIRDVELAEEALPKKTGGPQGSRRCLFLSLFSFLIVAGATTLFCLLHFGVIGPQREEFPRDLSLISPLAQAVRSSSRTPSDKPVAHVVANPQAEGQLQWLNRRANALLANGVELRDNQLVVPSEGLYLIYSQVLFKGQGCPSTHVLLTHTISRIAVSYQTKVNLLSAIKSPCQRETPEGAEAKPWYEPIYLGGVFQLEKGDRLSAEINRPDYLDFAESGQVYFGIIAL

`COP(=O)(NC(C)=O)SC` (stereo not given): the result in test [1], in test [2], in test [3], in test [4], in [5] and in test [6] was inactive. The outcome was “inactive” in test [7]; “inactive” with CD38, CD38 (gene 952); “inactive” with CD40, CD40 (gene 958); “inactive” in the test with CD69, CD69 (gene 969).

As to `CNc1cnn(-c2cccc(C(F)(F)F)c2)c(=O)c1Cl`, the result in test [1], in test [2], in test [3], in [4], in test [5] and in [6] was inactive. Besides, the outcome in test [7] was inactive. Further, the AC50 with CD38, CD38 (gene 952) was 9.82 µM (active); with CD40, CD40 (gene 958), 11.7 µM (active); in the test with CD69, CD69 (gene 969), 29.1 µM (active).

`CCCCOC(=O)[C@@H](C)Oc1ccc(Oc2ccc(C#N)cc2F)cc1`: the result in test [1], in test [2], in test [3], in test [4], in test [5] and in [6] was inactive. The outcome in test [7] was “inactive”; in the test with CD40, CD40 (gene 958), “inactive”; in the test with CD69, CD69 (gene 969) it was “inactive”.

In the case of `CC[C@H](C)[C@H]1O[C@]2(C=C[C@@H]1C)C[C@@H]1C[C@@H](C/C=C(\C)[C@@H](O[C@H]3C[C@H](OC)[C@@H](O[C@H]4C[C@H](OC)[C@@H](NC)[C@H](C)O4)[C@H](C)O3)[C@@H](C)/C=C/C=C3\CO[C@@H]4[C@H](O)C(C)=C[C@@H](C(=O)O1)[C@]34O)O2`, the concentration at half-maximal activity (AC50) in [1] is 3.68 µM (active); in test [2], 5.49 µM (active); in test [4], 4.33 µM (active); in test [5], 9.74 µM (active); in test [6] it was 4.56 µM (active); in test [7], 7.42 µM (active). Also, the half-maximal activity concentration (AC50) with CD38, CD38 (gene 952) was 3.25 µM (active); with CD40, CD40 (gene 958), 3.34 µM (active); with CD69, CD69 (gene 969), 4.17 µM (active). For the same molecule, in test [3], the result was inactive.

Turning to `CCOP(=S)(OCC)SCCSCC`, the outcome in [1], in [2], in test [3], in [4], in test [5] and in test [6] was inactive. The outcome in test [7] was “inactive”; with CD40, CD40 (gene 958), “inactive”; in the test with CD69, CD69 (gene 969), “inactive”.

With `FC(F)C(F)(F)OCC(Cn1cncn1)c1ccc(Cl)cc1Cl` (stereo not given), the result in test [1], in [2], in [5] and in test [6] was inactive. In addition, the AC50 in test [3] is 2.52 µM (active); in [4], 30.7 µM (active); in test [7], 32.8 µM (active); in the test with CD38, CD38 (gene 952), 20 µM (active); in the test with CD69, CD69 (gene 969), 30 µM (active).

As to `O=[N+]([O-])c1cc(C(F)(F)F)c(Cl)c([N+](=O)[O-])c1Nc1ncc(C(F)(F)F)cc1Cl`, the AC50 in test [1] was 1.35 µM (active) and 2.31 µM (active); in [2] it was 1.52 µM (active) and 3.74 µM (active); in [3] it was 7.89 µM (active) and 3.71 µM (active); in test [4], 1.49 µM (active) and 2.86 µM (active); in test [5], 1.44 µM (active) and 2.17 µM (active); in [6], 1.81 µM (active). Moreover, the AC50 is 1.5 µM (active) and 2.05 µM (active) in test [7]; 1.35 µM (active) and 2.58 µM (active) with CD38, CD38 (gene 952); 1.51 µM (active) and 1.86 µM (active) with CD40, CD40 (gene 958); 1.91 µM (active) and 3.73 µM (active) with CD69, CD69 (gene 969). Also, in test [6], the outcome was inactive.

Regarding `COc1cccc(C(=O)NN(C(=O)c2cc(C)cc(C)c2)C(C)(C)C)c1C`, the result in test [1], in [2], in test [3], in test [4], in [5] and in test [6] was inactive. In addition, the outcome in [7] was “inactive”; with CD38, CD38 (gene 952), “inactive”; with CD40, CD40 (gene 958), “inactive”; with CD69, CD69 (gene 969), “inactive”.

In the case of `C[N+]1(C)CCCCC1`, the result in test [1], in test [2], in test [3], in test [4], in [5] and in test [6] was inactive. Besides, the outcome in [7] was “inactive”; in the test with CD38, CD38 (gene 952), “inactive”; in the test with CD40, CD40 (gene 958), “inactive”; with CD69, CD69 (gene 969), “inactive”.

`CC(Oc1cccc(Cl)c1)C(=O)O` (stereo not given): the result in test [1], in [2], in test [3], in [4], in test [5] and in [6] was inactive. Moreover, the outcome is “inactive” in test [7]; “inactive” with CD40, CD40 (gene 958); “inactive” with CD69, CD69 (gene 969).

Consider `CCOC(=O)COc1cc(-c2nn(C)c(OC(F)F)c2Cl)c(F)cc1Cl`, for which the result in [1], in test [2], in [3], in test [4], in [5] and in test [6] was inactive. The outcome in [7] was “inactive”; with CD38, CD38 (gene 952), “inactive”; with CD40, CD40 (gene 958) it was “inactive”. For the same molecule, in the test with CD69, CD69 (gene 969), the AC50 is 3.97 µM (active).

As for `CCc1cnc(C2=NC(C)(C(C)C)C(=O)N2)c(C(=O)O)c1` (stereo not given), the result in test [1], in test [2], in test [3], in [4], in test [5] and in test [6] was inactive. The outcome in test [7] is “inactive”; with CD38, CD38 (gene 952), “inactive”; with CD40, CD40 (gene 958) it was “inactive”; with CD69, CD69 (gene 969), “inactive”.

For the molecule `CNC(=O)ON=C(SC)C(=O)N(C)C`, the outcome in test [1], in test [2], in test [3], in test [4], in [5] and in test [6] was inactive. Moreover, the outcome with CD38, CD38 (gene 952) was “inactive”; with CD40, CD40 (gene 958) it was “inactive”; in the test with CD69, CD69 (gene 969), “inactive”. Further, the concentration at half-maximal activity (AC50) in [7] was 10.2 µM (active).

With `CCc1cccc(C)c1N(C(=O)CCl)C(C)COC` (stereo not given), the outcome in [1] was “inactive”; in test [2], “inactive”; in test [3], “inactive”; in [4] it was “inactive”; in test [5], “inactive”; with CD40, CD40 (gene 958), “inactive”. Also, the AC50 in [6] was 13.1 µM (active); in test [7] it was 14.2 µM (active).

In the case of `CSC1=N[C@@](C)(c2ccccc2)C(=O)N1Nc1ccccc1`, the result in test [1], in test [4], in test [5], in [6] and in test [7] was inactive. Besides, the half-maximal activity concentration (AC50) is 15.2 µM (active) in [2]; 6.96 µM (active) in [3]; 14.3 µM (active) in the test with CD38, CD38 (gene 952); 11.4 µM (active) with CD40, CD40 (gene 958); 11.5 µM (active) with CD69, CD69 (gene 969).

Turning to `CN(C)C(=O)Nc1cccc(C(F)(F)F)c1`, the outcome in [1], in test [2], in test [3], in test [4], in test [5] and in test [6] was inactive. Moreover, the outcome in [7] is “inactive”; in the test with CD38, CD38 (gene 952) it was “inactive”; with CD40, CD40 (gene 958), “inactive”; with CD69, CD69 (gene 969) it was “inactive”.

Regarding `CCC(=O)Nc1ccc(Cl)c(Cl)c1`, the result in [1], in test [2], in [4], in [5], in test [6] and in test [7] was inactive. The outcome with CD38, CD38 (gene 952) is “inactive”; with CD40, CD40 (gene 958), “inactive”; with CD69, CD69 (gene 969), “inactive”. Moreover, the AC50 in test [3] was 8.77 µM (active).
